# Activity calls are given as the source filed them. Rule for the calls: active = hit-call score of the fitted dose curve at least 0.9, where 1 is the maximum; inactive = score below 0.9.
# Experiments:
# Conditions in all cases: mRNA level, 48 h; actives raise or lower the signal
# [1] = read-out: ATP-citrate lyase (ACLY), ACLY (gene 47); experiment: LTEA_HepaRG_ACLY: Life Technologies and Expression Analysis (LTEA) Assay for ATP-citrate lyase (ACLY) using HepaRG (AID 2283466)
# Procedure, shortened: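 HepaRG, 48 h exposure, 8-pt half-log dilutions (top 100 uM), 0.5% DMSO. Readout: ACLY mRNA, TaqMan qRT-PCR, housekeeping-normalized (ACTB/GAPDH/POLR2A). Bidirectional curve fit vs DMSO.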
# [2] = read-out: Peroxisomal acyl-coenzyme A oxidase 1 (ACOX1) gene, ACOX1 (gene 51); experiment: LTEA_HepaRG_ACOX1: Life Technologies and Expression Analysis (LTEA) Assay for Peroxisomal acyl-coenzyme A oxidase 1 (ACOX1) gene using HepaRG (AID 2283467)
# Procedure, shortened: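 Measured by qRT-PCR against three housekeeping genes: ACOX1 transcript change in human HepaRG cells after 48 h dosing. Concentrations ran up to 100 uM in half-log steps. Curves were fitted bidirectionally relative to 0.5% DMSO.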
# [3] = read-out: Alkaline Phosphatase, Placental (ALPP) gene, ALPP (gene 250); experiment: LTEA_HepaRG_ALPP: Life Technologies and Expression Analysis (LTEA) Assay for Alkaline Phosphatase, Placental (ALPP) gene using HepaRG (AID 2283468);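 for AC50: differentiated human HepaRG liver cells in serum-free induction medium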
# Procedure, shortened: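 ALPP transcript level, measured by qRT-PCR and normalized to three housekeeping genes (ACTB, GAPDH, POLR2A), after 48 h dosing of differentiated HepaRG in serum-free induction medium. Top concentration 100 uM with half-log dilutions (8 points, 0.5% DMSO, duplicates); bidirectional fitting relative to DMSO.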
# [4] = read-out: Bcl-2 (BAD) gene, BAD (gene 572); experiment: LTEA_HepaRG_BAD: Life Technologies and Expression Analysis (LTEA) Assay for Bcl-2 (BAD) gene using HepaRG (AID 2283469)
# Procedure, shortened: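 BAD transcript change, measured by qRT-PCR against three housekeeping genes and fitted in both directions relative to 0.5% DMSO, after 48 h chemical treatment of human HepaRG liver cells at concentrations up to 100 uM.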
# [5] = read-out: Bcl-2 (BAX) gene, BAX (gene 581); experiment: LTEA_HepaRG_BAX: Life Technologies and Expression Analysis (LTEA) Assay for Bcl-2 (BAX) gene using HepaRG (AID 2283470)
# Procedure, shortened: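 Concentration-response endpoint fitted in both directions relative to 0.5% DMSO vehicle. Human HepaRG cultures receive test chemicals for 48 h at up to 100 uM; BAX mRNA is quantified by qRT-PCR against housekeeping genes.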
# [6] = read-out: adenosine kinase (ADK) gene, ADK (gene 132); experiment: LTEA_HepaRG_ADK: Life Technologies and Expression Analysis (LTEA) Assay for adenosine kinase (ADK) gene using HepaRG (AID 2283471)
# Procedure, shortened: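 Read-out is ADK transcript level measured by qRT-PCR and normalised to three housekeeping genes. Cells are human HepaRG, dosed for 48 h at up to 100 uM in 0.5% DMSO. Gain or loss of signal is fitted against DMSO controls.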
# [7] = read-out: Alpha-fetoprotein (AFP) gene, AFP (gene 174); experiment: LTEA_HepaRG_AFP: Life Technologies and Expression Analysis (LTEA) Assay for Alpha-fetoprotein (AFP) gene using HepaRG (AID 2283472)
# Procedure, shortened: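 After a 48 h plating period, cells are moved to serum-free induction medium and dosed in duplicate (100 uM maximum, half-log dilutions, 0.5% DMSO) for another 48 h. Total RNA goes to TaqMan qRT-PCR; AFP signal is housekeeping-normalized.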
# BCL2L11 (gene 10018) = experiment: LTEA_HepaRG_BCL2L11: Life Technologies and Expression Analysis (LTEA) Assay for Bcl-2 (BCL2L11) gene using HepaRG (AID 2283473)
# Procedure, shortened: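 BCL2L11 transcript levels are measured by Fluidigm qRT-PCR, normalized to three housekeeping genes. HepaRG cultures were plated 48 h, then treated 48 h with test chemical (top 100 uM, half-log, 0.5% DMSO vehicle); curves were fitted bidirectionally against DMSO.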
# [8] = read-out: Apolipoprotein A-V (APOA5) gene, APOA5 (gene 116519); experiment: LTEA_HepaRG_APOA5: Life Technologies and Expression Analysis (LTEA) Assay for Apolipoprotein A-V (APOA5) gene using HepaRG (AID 2283474)
# Procedure, shortened: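 APOA5 transcript levels were quantified by qRT-PCR, normalized to three housekeeping genes, after 48 h chemical treatment of HepaRG cells (8 points, 100 uM maximum, half-log steps, 0.5% DMSO). Curves fitted in both directions against vehicle.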
# Caspase-3 (Homo sapiens) = Caspase-3 (Homo sapiens) (UniProt P42574); experiment: LTEA_HepaRG_CASP3: Life Technologies and Expression Analysis (LTEA) Assay for cysteine-aspartic acid protease (CASP3) using HepaRG (AID 2283477)
# Procedure, shortened: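 Expression of CASP3 was quantified by TaqMan qRT-PCR against three housekeeping genes (ACTB, GAPDH, POLR2A), bidirectionally versus 0.5% DMSO. HepaRG cultures received compounds in duplicate, top 100 uM with half-log steps, for 48 h in serum-free induction medium.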
# [9] = read-out: Cytochrome P450 (CYP24A1), CYP24A1 (gene 1591); experiment: LTEA_HepaRG_CYP24A1: Life Technologies and Expression Analysis (LTEA) Assay for Cytochrome P450 (CYP24A1) using HepaRG (AID 2283478)
# Procedure, shortened: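 mRNA of CYP24A1 quantified by TaqMan qRT-PCR (ACTB/GAPDH/POLR2A normalization) after 48 h chemical exposure of HepaRG cells, top concentration 100 uM, half-log steps, 0.5% DMSO vehicle, duplicates. Curves fitted bidirectionally against DMSO baseline.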
# [10] = read-out: Cytochrome P450 (CYP1A2), CYP1A2 (gene 1544); experiment: LTEA_HepaRG_CYP1A2: Life Technologies and Expression Analysis (LTEA) Assay for Cytochrome P450 (CYP1A2) using HepaRG (AID 2283479)
# Procedure, shortened: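 CYP1A2 transcript measured by TaqMan qRT-PCR against three housekeeping genes after 48-hour chemical exposure of HepaRG cells. Eight-point half-log series topping at 100 uM in 0.5% DMSO, duplicates; gain or loss fitted relative to vehicle.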
# [11] = read-out: cysteine-aspartic acid protease (CASP8), CASP8 (gene 841); experiment: LTEA_HepaRG_CASP8: Life Technologies and Expression Analysis (LTEA) Assay for cysteine-aspartic acid protease (CASP8) using HepaRG (AID 2283480)
# Procedure, shortened: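 HepaRG, 48 h exposure, duplicate wells; 8 conc, half-log from 100 uM, 0.5% DMSO. Serum-free induction medium. CASP8 mRNA by TaqMan qRT-PCR, norm. ACTB/GAPDH/POLR2A; gain/loss fitted vs DMSO.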
# [12] = read-out: Cytochrome P450 (CYP2B6), CYP2B6 (gene 1555); experiment: LTEA_HepaRG_CYP2B6: Life Technologies and Expression Analysis (LTEA) Assay for Cytochrome P450 (CYP2B6) using HepaRG (AID 2283481)
# Procedure, shortened: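 CYP2B6 transcript level quantified by qRT-PCR against three housekeeping genes, fitted bidirectionally relative to DMSO. HepaRG cultures received chemicals for 48 h, 8-point half-log series from 100 uM in 0.5% DMSO, duplicate wells, serum-free induction medium.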
# [13] = read-out: Cytochrome P450 2C19 (Homo sapiens) (UniProt P33261); experiment: LTEA_HepaRG_CYP2C19: Life Technologies and Expression Analysis (LTEA) Assay for CYP2C19 using HepaRG (AID 2283482)
# Procedure, shortened: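 CYP2C19 transcript levels by qRT-PCR, normalized to three housekeeping genes, in HepaRG cells after 48 h chemical exposure. Eight-point half-log series topping at 100 uM, 0.5% DMSO vehicle. Increases and decreases both fitted against DMSO.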
# CYP2C8 (gene 1558) = experiment: LTEA_HepaRG_CYP2C8: Life Technologies and Expression Analysis (LTEA) Assay for CYP2C8 using HepaRG (AID 2283483)
# Procedure, shortened: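 CYP2C8 mRNA induction or loss, by qRT-PCR normalized to ACTB/GAPDH/POLR2A, is read in HepaRG cells after 48 h treatment. Concentrations run from 100 uM down in half-log dilutions, with 0.5% DMSO as vehicle and baseline.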
# CYP2C9 (gene 1559) = experiment: LTEA_HepaRG_CYP2C9: Life Technologies and Expression Analysis (LTEA) Assay for CYP2C9 using HepaRG (AID 2283484)
# Procedure, shortened: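 Cells plated 48 h, switched to serum-free induction medium, then treated in duplicate for 48 h at eight concentrations (max 100 uM, 0.5% DMSO). RNA then analysed by qRT-PCR for CYP2C9; curves fitted in both directions relative to DMSO.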
# CYP2E1 (gene 1571) = experiment: LTEA_HepaRG_CYP2E1: Life Technologies and Expression Analysis (LTEA) Assay for CYP2E1 using HepaRG (AID 2283485)
# Procedure, shortened: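 Differentiated HepaRG cells were treated in duplicate for 48 h with chemicals in 0.5% DMSO, from 100 uM downward in half-log dilutions. RNA was then analysed by qRT-PCR for CYP2E1 induction or loss.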
# [14] = read-out: Bcl-2 (BID) gene, BID (gene 637); experiment: LTEA_HepaRG_BID: Life Technologies and Expression Analysis (LTEA) Assay for Bcl-2 (BID) gene using HepaRG (AID 2283476)
# Procedure, shortened: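 Gain or loss of BID expression is fitted relative to 0.5% DMSO vehicle. Human HepaRG liver cells received a 48 h chemical exposure over an eight-point concentration range.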
# [15] = read-out: Apoptosis regulator Bcl-2 (Homo sapiens) (UniProt P10415); experiment: LTEA_HepaRG_BCL2: Life Technologies and Expression Analysis (LTEA) Assay for Bcl-2 gene using HepaRG (AID 2283475);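 note: BCL2 transcript by TaqMan qRT-PCR normalised to ACTB GAPDH and POLR2A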
# Procedure, shortened: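 Expression change of BCL2 mRNA in HepaRG after 48 h dosing, quantified by TaqMan qRT-PCR against three endogenous controls. Concentration-response used eight points up to 100 uM, vehicle 0.5% DMSO.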
# Caspase-3 (Homo sapiens), sequence (P42574 whole entry, looked up): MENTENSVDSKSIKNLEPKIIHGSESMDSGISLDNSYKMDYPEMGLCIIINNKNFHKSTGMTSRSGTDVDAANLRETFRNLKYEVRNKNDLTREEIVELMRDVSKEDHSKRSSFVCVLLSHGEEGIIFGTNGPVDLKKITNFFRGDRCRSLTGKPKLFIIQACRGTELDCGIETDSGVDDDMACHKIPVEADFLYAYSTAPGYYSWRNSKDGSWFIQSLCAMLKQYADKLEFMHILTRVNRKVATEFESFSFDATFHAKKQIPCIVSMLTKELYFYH
# Cytochrome P450 2C19 (Homo sapiens), sequence (P33261 whole entry, looked up): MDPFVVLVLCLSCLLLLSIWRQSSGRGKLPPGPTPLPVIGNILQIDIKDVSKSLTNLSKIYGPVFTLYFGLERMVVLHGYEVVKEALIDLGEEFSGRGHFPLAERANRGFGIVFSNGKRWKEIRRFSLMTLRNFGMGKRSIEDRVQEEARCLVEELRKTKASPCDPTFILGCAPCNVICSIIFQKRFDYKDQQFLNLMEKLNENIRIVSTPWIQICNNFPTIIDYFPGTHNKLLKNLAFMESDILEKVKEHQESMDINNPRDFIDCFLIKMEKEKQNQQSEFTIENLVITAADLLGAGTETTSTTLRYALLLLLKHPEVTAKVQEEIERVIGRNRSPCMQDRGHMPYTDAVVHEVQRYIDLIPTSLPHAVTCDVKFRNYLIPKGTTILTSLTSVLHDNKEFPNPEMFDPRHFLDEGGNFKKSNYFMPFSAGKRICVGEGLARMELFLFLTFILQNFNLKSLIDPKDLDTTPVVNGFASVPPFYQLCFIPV
# Apoptosis regulator Bcl-2 (Homo sapiens), sequence (P10415 whole entry, looked up): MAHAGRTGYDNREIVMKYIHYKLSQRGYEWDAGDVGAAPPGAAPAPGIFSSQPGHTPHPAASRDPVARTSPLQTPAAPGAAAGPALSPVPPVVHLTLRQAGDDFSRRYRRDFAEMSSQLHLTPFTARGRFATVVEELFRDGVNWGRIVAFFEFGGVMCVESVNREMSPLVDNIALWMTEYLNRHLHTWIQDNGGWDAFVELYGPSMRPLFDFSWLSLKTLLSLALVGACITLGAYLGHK
smiles,measurement,setting,value
CCCCc1nc2cccnc2n1Cc1ccc(-c2ccccc2-c2nnn[nH]2)cc1,outcome,[1],inactive
same,outcome,[2],inactive
same,AC50,[3],15.5 µM (active)
same,outcome,[4],inactive
same,outcome,[5],inactive
same,outcome,[6],inactive
same,AC50,[7],33.2 µM (active)
same,outcome,BCL2L11 (gene 10018),inactive
same,outcome,[8],inactive
same,outcome,Caspase-3 (Homo sapiens),inactive
same,outcome,[9],inactive
same,outcome,[10],inactive
same,outcome,[11],inactive
same,AC50,[12],10.4 µM (active)
same,outcome,[13],inactive
same,outcome,CYP2C8 (gene 1558),inactive
same,outcome,CYP2C9 (gene 1559),inactive
same,AC50,CYP2E1 (gene 1571),28.6 µM (active)
CC(=O)[C@@]1(O)CC[C@H]2[C@@H]3CCC4=CC(=O)CC[C@]4(C)[C@H]3CC[C@@]21C,AC50,[1],39.6 µM (active)
same,outcome,[2],inactive
same,outcome,[3],inactive
same,outcome,[4],inactive
same,outcome,[5],inactive
same,outcome,[6],inactive
same,AC50,[7],50 µM (active)
same,outcome,BCL2L11 (gene 10018),inactive
same,outcome,[8],inactive
same,outcome,[14],inactive
same,outcome,Caspase-3 (Homo sapiens),inactive
same,outcome,[11],inactive
O=C(O)c1[nH]n(-c2ccc(S(=O)(=O)O)cc2)c(=O)c1N=Nc1ccc(S(=O)(=O)O)cc1,outcome,[1],inactive
same,outcome,[2],inactive
same,outcome,[3],inactive
same,outcome,[4],inactive
same,outcome,[5],inactive
same,outcome,[6],inactive
same,outcome,[7],inactive
same,outcome,BCL2L11 (gene 10018),inactive
same,outcome,[8],inactive
same,outcome,[15],inactive
same,outcome,Caspase-3 (Homo sapiens),inactive
same,outcome,[9],inactive
same,outcome,[11],inactive
same,outcome,[12],inactive
same,outcome,[13],inactive
same,outcome,CYP2C8 (gene 1558),inactive
same,outcome,CYP2C9 (gene 1559),inactive
same,outcome,CYP2E1 (gene 1571),inactive
C=CCc1ccc(OC)c(OC)c1,outcome,[1],inactive
same,outcome,[3],inactive
same,outcome,[4],inactive
same,outcome,[5],inactive
same,outcome,[6],inactive
same,outcome,[7],inactive
same,outcome,BCL2L11 (gene 10018),inactive
same,outcome,[8],inactive
same,outcome,[15],inactive
same,AC50,[14],9.92 µM (active)
same,outcome,Caspase-3 (Homo sapiens),inactive
same,outcome,[9],inactive
same,outcome,[11],inactive
same,AC50,[12],2.13 µM (active)
same,outcome,[13],inactive
same,outcome,CYP2C8 (gene 1558),inactive
same,outcome,CYP2C9 (gene 1559),inactive
same,outcome,CYP2E1 (gene 1571),inactive
